HIF-2a block = HIF-2a reporter inhibitors, primary screen, luminescence, 786-0 RCC cells. inhibition, % at 18.8 µM. 786-0 RCC cells HIF-2a reporter, luciferase luminescence, overnight. AID 624352, 2012. 360,000 tested, 0.72% active;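 active = inhibition of the luminescence signal of 40% or more relative to plate controls, in a single-dose primary screen at 18.75 µM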
KKLEB tox = cytotoxicity in KKLEB CF airway cells, primary screen, cytotoxicity control for CF NF-kB inhibitor project, cell-based, uHTS, fluorescence assay plates | KKLEB CF airway cells viability, ATPlite luminescence, overnight; active compounds read low; cells stimulated with P. aeruginosa culture filtrate | activity change (cytotoxicity), % at 5 µM | 360,000 tested, 0.36% active | AID 602141, 2011;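 active = corrected activity change at or below -50% at 5 µM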
LMP1 NFkB inh = EBV LMP1-driven NF-kappaB luciferase reporter inhibitors, primary screen, cell-based, luminescence, single point; 350,000 tested, 0.69% active; LMP1-induced NF-kappaB luciferase reporter cells; inhibition, % at 12.5 µM; in the data active = inhibition above about 41%;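 also: 0% = neutral control wells and 100% = reference inhibitor control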
TRPM1 prom inh = inhibitors of MITF-dependent TRPM1 promoter reporter, primary screen, cell-based, SK-MEL-5, single point, luciferase | 330,000 tested, 0.83% active | AID 488899, 2010 | SK-MEL-5 TRPM1 promoter luciferase, 24 h | inhibition, % at 12.5 µM;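 active = mean inhibition across replicates of 60% or more, whatever share of single replicates reaches that level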
CF NFkB inh = inhibitors of PAF-induced NF-kB signaling, primary screen, cell-based, GFP fluorescence, uHTS; 360,000 tested, 0.86% active; inhibition, % at 5 µM; KKLEB NF-kB-GFP reporter, GFP fluorescence overnight;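 active = at least 50% inhibition at 5 µM, scaled per plate between neutral and stimulator controls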;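 also: PAF is a Pseudomonas aeruginosa culture filtrate used as stimulus; plate controls were PAF-stimulated DMSO wells for no effect and unstimulated DMSO wells for full effect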
Peg3 promoter = Peg3 promoter-driven luciferase inhibitors, primary screen, cell-based, HeLa, luciferase luminescence. HeLa PEG-Prom luciferase reporter, overnight. inhibition, % at 20 µM. 360,000 tested, 1.7% active. AID 588405, 2011;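 active = inhibition of at least 50% at 20 µM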
Mdm2 MdmX conf = retested Mdm2-MdmX interaction blockers, confirmation, cell-based, luminescence, single concentration, set 2; shares compounds with HIF-2a block; SaOS-2 split-luciferase Mdm2/MdmX complementation; inhibition, % at 8 µM; 740 tested, 99% active;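 active = mean inhibition of the luminescence signal across two replicates at or above 26 percent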
Target sequence (O15151 whole entry, looked up): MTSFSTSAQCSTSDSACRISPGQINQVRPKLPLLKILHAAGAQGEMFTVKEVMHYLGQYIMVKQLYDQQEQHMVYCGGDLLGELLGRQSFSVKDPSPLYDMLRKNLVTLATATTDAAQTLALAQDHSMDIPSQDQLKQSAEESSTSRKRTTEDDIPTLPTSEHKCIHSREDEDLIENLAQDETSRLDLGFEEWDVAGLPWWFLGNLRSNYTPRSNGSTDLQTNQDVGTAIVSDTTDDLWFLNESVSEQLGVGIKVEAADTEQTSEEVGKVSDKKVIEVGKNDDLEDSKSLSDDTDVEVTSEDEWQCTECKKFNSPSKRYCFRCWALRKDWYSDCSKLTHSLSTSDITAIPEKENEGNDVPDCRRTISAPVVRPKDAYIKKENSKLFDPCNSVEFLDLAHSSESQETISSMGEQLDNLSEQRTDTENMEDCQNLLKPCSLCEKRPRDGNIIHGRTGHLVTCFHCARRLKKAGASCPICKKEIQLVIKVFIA
Target sequence (Q00987 whole entry, looked up): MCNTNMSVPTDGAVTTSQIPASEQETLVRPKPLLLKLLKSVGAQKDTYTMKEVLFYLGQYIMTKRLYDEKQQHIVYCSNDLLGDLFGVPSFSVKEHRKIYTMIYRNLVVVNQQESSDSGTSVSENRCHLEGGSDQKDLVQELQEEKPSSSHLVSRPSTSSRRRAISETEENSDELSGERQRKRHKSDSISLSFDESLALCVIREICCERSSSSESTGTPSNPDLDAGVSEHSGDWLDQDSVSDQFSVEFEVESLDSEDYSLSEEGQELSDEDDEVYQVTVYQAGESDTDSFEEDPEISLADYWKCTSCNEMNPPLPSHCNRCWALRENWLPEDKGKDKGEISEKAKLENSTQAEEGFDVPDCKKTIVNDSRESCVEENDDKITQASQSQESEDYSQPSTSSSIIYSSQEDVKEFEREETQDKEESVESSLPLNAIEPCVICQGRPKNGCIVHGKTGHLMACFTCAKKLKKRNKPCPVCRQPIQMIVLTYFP
HIF-2a inh conf = HIF-2a reporter inhibitor retest, confirmation, luminescence, 786-0 RCC cells | 1,800 tested, 56% active | AID 651580, 2012 | shares compounds with HIF-2a block | HIF-2a luciferase reporter luminescence, overnight | inhibition, % at 18.8 µM;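 active = mean inhibition across four replicates of at least 40 percent at the single tested concentration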
HIF-1a counter = HIF-1a luciferase reporter signal reduction – MiaPaCa-2 cells, single concentration, counter-screen for HIF-2a inhibitor project, confirmation. shares compounds with HIF-2a block. MiaPaCa-2 HIF-1a luciferase reporter, desferoxamine, overnight. 1,800 tested, 72% active. inhibition, % at 18.8 µM;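 active = mean inhibition of the reporter signal across four replicates at the single tested dose of 50% or more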
Starred values were filed as active, the others as inactive. In the library only some 3% were active in any assay of this set; here they are far more common.

Cc1cc(N)c2cc(NC(=O)/C=C/c3ccccc3Cl)ccc2n1 was read as HIF-2a block 96*, KKLEB tox -30, LMP1 NFkB inh 3, TRPM1 prom inh 100*, CF NFkB inh 19, Peg3 promoter 104*, Mdm2 MdmX conf 103*, HIF-2a inh conf 95* and HIF-1a counter 108*.
For CCOC(=O)c1cnc(Nc2nc3ccccc3o2)nc1CSc1nnc(C)s1 the results were HIF-2a block -112, KKLEB tox 8, LMP1 NFkB inh -10, TRPM1 prom inh -17, CF NFkB inh -12 and Peg3 promoter -69.
Screening Cc1nnnn1/C(=C\c1ccccc1)C(=O)OCC(=O)Nc1ccc(Cl)cc1F returned HIF-2a block 88*, KKLEB tox -70*, LMP1 NFkB inh -4, TRPM1 prom inh 51, CF NFkB inh 84*, Peg3 promoter 98*, HIF-2a inh conf 96* and HIF-1a counter 56*.
For CC(C)C(=O)NC(c1cccc([N+](=O)[O-])c1)c1ccc2cccnc2c1O (configuration not stated) the results were HIF-2a block 20, KKLEB tox -9, LMP1 NFkB inh 52*, TRPM1 prom inh 62*, CF NFkB inh 8, Peg3 promoter 63* and Mdm2 MdmX conf 88*.
For Cc1cc2ccccc2n2c(SCC(=O)Nc3ccc(S(=O)(=O)N4CCCCC4)cc3)nnc12 the results were HIF-2a block 5, KKLEB tox -7, LMP1 NFkB inh -7, TRPM1 prom inh 5, CF NFkB inh -9 and Peg3 promoter 11.
`Cc1ccc(O)c(CNCCNCc2cc(C)ccc2O)c1` gave HIF-2a block 10, KKLEB tox -13, LMP1 NFkB inh 19, TRPM1 prom inh -4, CF NFkB inh 11 and Peg3 promoter 29.
For O=C(NNc1ccccc1)OCc1ccccc1 the results were HIF-2a block -90, KKLEB tox -11, LMP1 NFkB inh -34, CF NFkB inh 10 and Peg3 promoter -55.
`Cc1ccc(-c2cc(C(=O)N3CC(C)CC(C)C3)c3ccccc3n2)o1` (configuration not stated) gave HIF-2a block 44*, KKLEB tox 0, LMP1 NFkB inh 2, TRPM1 prom inh -9, CF NFkB inh 4, Peg3 promoter -6, HIF-2a inh conf -41 and HIF-1a counter 29.
Cc1cccc(Nc2nc(N3CCCCC3)nc(N3CCCCC3)n2)c1 was read as HIF-2a block -1, KKLEB tox 4, LMP1 NFkB inh -3, TRPM1 prom inh 15, CF NFkB inh -5 and Peg3 promoter 19.
O=S1(=O)Nc2c(ccc3cccnc23)-c2ccccc21 was read as HIF-2a block 18, KKLEB tox 12, LMP1 NFkB inh 7, TRPM1 prom inh 77*, CF NFkB inh 52*, Peg3 promoter 111* and Mdm2 MdmX conf 103*.
Screening O=[N+]([O-])c1ccc(Oc2cccc(F)c2)c2ccncc12 returned HIF-2a block 47*, KKLEB tox -17, LMP1 NFkB inh 5, TRPM1 prom inh 17, CF NFkB inh 41, Peg3 promoter 18, HIF-2a inh conf 30 and HIF-1a counter 79*.
For CSCCC(C(=O)NCc1ccccc1)n1c(C2CCN(C(C)=O)CC2)nc2ccccc21 (configuration not stated) the results were HIF-2a block -24.
Screening CCOC(=O)Cn1cc(/C=C/[N+](=O)[O-])c2ccccc21 returned HIF-2a block 77*, KKLEB tox -2, LMP1 NFkB inh 5, TRPM1 prom inh 9, CF NFkB inh -5, Peg3 promoter 40, HIF-2a inh conf 60* and HIF-1a counter 22.
Cc1cccc2cc(C(c3nnnn3Cc3ccccc3)N3CCN(C)CC3)c(=O)[nH]c12 (configuration not stated) was read as HIF-2a block 4, KKLEB tox -15, LMP1 NFkB inh -5, TRPM1 prom inh 0, CF NFkB inh -7 and Peg3 promoter 4.
`C=CCOc1cccc(C(=O)/C=C2/C(=O)Nc3ccccc32)c1` gave HIF-2a block 59*, KKLEB tox -52*, LMP1 NFkB inh 6, TRPM1 prom inh 52, CF NFkB inh 86*, Peg3 promoter 85*, HIF-2a inh conf 59* and HIF-1a counter 105*.
`O=c1[nH][nH]c2c1[C@H](c1ccc(F)cc1)O[C@H](C1CCCCC1)C2` gave HIF-2a block -7.
Screening Cc1nc2cc(-c3ccc(Cl)cc3)nn2c(C)c1CCC(=O)NC(C)c1ccc2c(c1)OCCO2 (configuration not stated) returned HIF-2a block 82*, KKLEB tox -5, LMP1 NFkB inh 12, TRPM1 prom inh 53, CF NFkB inh -1, Peg3 promoter 9, HIF-2a inh conf 93* and HIF-1a counter 89*.
`Cc1c(C(=O)NCc2ccc(C#N)cc2)sc(=O)n1Cc1ccccn1` gave HIF-2a block -1, KKLEB tox -16, CF NFkB inh -10 and Peg3 promoter -14.
Screening Cc1ccccc1OCCC(=O)Nc1ccc(S(=O)(=O)N2CCCC2)cc1 returned HIF-2a block 6, KKLEB tox 9, LMP1 NFkB inh -3, CF NFkB inh -10 and Peg3 promoter 24.
Screening CC(C)NC(=O)Nc1ccc2c(c1)C(=O)N([C@@H](C)CO)C[C@H](C)[C@H](CN(C)S(=O)(=O)c1ccccc1)OCCCC[C@H](C)O2 returned HIF-2a block -1, KKLEB tox -7, LMP1 NFkB inh -6, CF NFkB inh 20 and Peg3 promoter 7.
COc1ccc2cc3c(N)nn(C(=O)c4ccccc4Cl)c3nc2c1 was read as HIF-2a block 43*, KKLEB tox -5, LMP1 NFkB inh 80*, TRPM1 prom inh 34, CF NFkB inh 77*, Peg3 promoter 10, Mdm2 MdmX conf 99*, HIF-2a inh conf 20 and HIF-1a counter 94*.
